Screening data: PubChem, National Center for Advancing Translational Sciences (NCATS)
An excerpt weighted towards active compounds, which were near 2.8% of everything screened.
TGFb SMAD3 inh – qHTS for Inhibitors of TGF-b | HepG2 CAGA-GFP TGF-b/SMAD3 reporter, GFP fluorescence, 18 h; TGF-beta stimulated, 500 pg/mL final | Potency, µM (top dose mostly 46.1 µM), without a hit: at the highest dose activity, negative = inhibition, most hits filed as inhibitors | 1.2% of 410,000 active; note: potency is the fitted concentration of half-maximal effect; % is set by controls: 0 for no effect and ±100 for the full control effect; nearly all actives have a fitted effect of over 65% in size
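First, reporter cells (HEPG2 CAGA-GFP) rested 2 h at 37 degrees C. Next, compounds were pinned in and TGF-beta added to 500 pg/mL final. After 18 h, GFP was imaged per cell and summed per well.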
S2 tox – Viability Counterscreen for Primary qHTS for Inhibitors of ATXN expression; S2 cells (HEK-293 line with an ATXN2-luciferase reporter) viability, CellTiter-Fluor protease fluorescence, 24 h; AID 651635, 2014; Potency, µM (top dose mostly 56.7 µM), hits mostly cytotoxic; 0.49% of 400,000 active; note: potency is the fitted concentration of half-maximal effect; nearly all actives have a fitted effect of over 40% in size
HepG2 viability – qHTS for Inhibitors of TGF-b: Cytotox Counterscreen; HepG2 CAGA-GFP viability, ATP luminescence, 18 h; Potency, µM (series often up to 46.1 µM), inactives show at the highest dose activity change, negative = cytotoxicity, actives largely listed as cytotoxic; 0.76% of 410,000 active; note: potency is the fitted concentration of half-maximal effect
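CellTiter-Glo luminescence gave cytotoxicity after 18 hours at 37 degrees C. The cells were HepG2 CAGA-GFP in 1% FBS DMEM, stimulated with 500 pg/mL TGF-beta after compound addition. %Activity was normalised to no-cell wells (complete cell-killing) and DMSO (no toxicity), and curves were fitted and classified.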
ATXN2 expr inh – Primary qHTS for Inhibitors of ATXN expression; HEK-293 ATXN2-luciferase reporter, luminescence, 24 h; Potency, µM (doses to about 57 µM), for the others: at the top dose activity change, negative = inhibition, usual class: inhibitors; 0.72% of 360,000 active; note: potency is the fitted concentration of half-maximal effect; % is set by controls: 0 for no effect and ±100 for the full control effect; nearly all actives have a fitted effect of over 55% in size
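ATXN2-luciferase reporter cells (luciferase flanked by upstream and downstream ATXN2 gene portions) were treated 24 h at 37 °C with compounds at up to 57 uM. SteadyGlo luminescence gave expression; GF-AFC fluorescence gave viability.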
Six1-Eya2 blk – qHTS Assay for Inhibitors of the Six1/Eya2 Interaction; activity change, % (no concentration beside the values); AlphaScreen GST-Six1/His-Eya2 binding, biochemical; hits give low values; 0.56% of 360,000 active; Homeobox protein SIX1 (Homo sapiens) + Protein phosphatase EYA2 (Homo sapiens), …; in the data active = activity change below about -65%; inconclusive = mostly about -30% to -63%; note: % is set by controls: 0 for no effect and ±100 for the full control effect
Target sequence (O00167 whole entry, looked up): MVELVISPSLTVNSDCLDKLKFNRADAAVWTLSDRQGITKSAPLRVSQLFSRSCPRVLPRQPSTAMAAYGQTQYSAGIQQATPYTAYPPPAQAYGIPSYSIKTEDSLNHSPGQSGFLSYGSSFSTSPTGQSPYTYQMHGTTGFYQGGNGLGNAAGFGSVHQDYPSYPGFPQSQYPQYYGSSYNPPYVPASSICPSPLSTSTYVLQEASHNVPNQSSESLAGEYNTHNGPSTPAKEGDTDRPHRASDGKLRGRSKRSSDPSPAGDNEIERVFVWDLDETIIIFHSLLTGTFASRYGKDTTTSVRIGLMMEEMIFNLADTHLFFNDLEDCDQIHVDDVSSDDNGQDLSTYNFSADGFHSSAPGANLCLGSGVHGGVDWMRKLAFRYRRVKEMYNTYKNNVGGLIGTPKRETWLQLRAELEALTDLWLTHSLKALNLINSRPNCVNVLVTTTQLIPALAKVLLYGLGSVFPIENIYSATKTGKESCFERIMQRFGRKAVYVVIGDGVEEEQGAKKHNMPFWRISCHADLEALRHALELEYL
Target sequence (Q15475 whole entry, looked up): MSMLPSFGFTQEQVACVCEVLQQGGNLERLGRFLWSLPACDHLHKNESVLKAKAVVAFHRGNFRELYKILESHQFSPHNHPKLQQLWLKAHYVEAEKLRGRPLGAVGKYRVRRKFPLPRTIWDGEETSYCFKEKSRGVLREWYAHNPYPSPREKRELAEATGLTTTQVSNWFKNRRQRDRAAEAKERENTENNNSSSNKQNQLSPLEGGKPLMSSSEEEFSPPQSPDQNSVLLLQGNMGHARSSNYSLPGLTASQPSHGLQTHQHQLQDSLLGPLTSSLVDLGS
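Compounds are tested against tagged Six1 and Eya2 proteins bridged by glutathione donor and nickel acceptor beads; after a one-hour incubation at 37 °C without light, AlphaScreen emission is recorded.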
CtBP-E1A inh – qHTS Assay for Inhibitors of the CtBP/E1A Interaction. CtBP / adenovirus E1A interaction (AlphaScreen). AlphaScreen GST-E1A/His-CtBP binding, 1536-well; hits give low values. activity change, % (concentration not given with the values). 0.49% of 340,000 active; in the data active = activity change below about -65%; inconclusive = mostly about -30% to -63%; note: % is set by controls: 0 for no effect and ±100 for the full control effect
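AlphaScreen with 125 nM GST-E1A and 125 nM His-CtBP (5X stocks) in Tris pH 8.0, 300 mM NaCl, BSA, Tween 20, TCEP. Compounds preincubated 2 h at 37 deg C, then glutathione donor/nickel acceptor beads added for 1 h at 37 deg C in dark.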
* marks the source's active call; other numbers are inactive results; i = inactive; u = inconclusive; x = not tested or not shown; ! = repeats disagree; [ ] = another dose, or the depositor's remark. Unless noted, calls come from the whole dose curve; as a rule, active = well fitted curve in the direction sought with a large enough effect; inconclusive = small, poorly fitted or top-dose-only effect, or another doubt; inactive = no such curve, though single readings can be large; an effect the other way counts as inactive or inconclusive.

SMILES | TGFb SMAD3 inh | S2 tox | HepG2 viability | ATXN2 expr inh | Six1-Eya2 blk | CtBP-E1A inh
Oc1cccc(C(Nc2nccs2)c2ccc3cccnc3c2O)c1 (stereo not drawn) | 14.1µM* | i | -25.9% | u | -82.9* | -81.4*
c1ccc(-c2nnnc3ccccc23)cc1 | u | i | 34.4% | 1.5% | 8.5 | -3.1
CC(=O)c1ccc(Nc2nc(N3CCOCC3)nc(N3CCOCC3)n2)cc1 | 8.7% | i | -36.8% | 20.8% | -2.1 | 5.4
COc1ccccc1NNC(=O)c1cc(C(C)(C)C)nn1Cc1ccccc1 | -0.4% | i | -15.0% | 34.4% | 1.9 | 0.8
c1cnc2c(c1)ccc1cccnc12 | u | u | -11.9% | 5.62µM*! | -90.4* | -75.8*
O=C(Nc1nc(-c2ccc(S(=O)(=O)N3CCCCCC3)cc2)cs1)c1cccs1 | -15.9% | u | -20.7% | u | u | -70.0*
O=[N+]([O-])c1ccc(Cl)cc1Sc1cccc2cccnc12 | 0.8% | i | -12.0% | 6.6% | -4.3 | -5.0
C=CCN1C(=O)/C(=C/c2ccc(OC(C)=O)c(OCC)c2[N+](=O)[O-])SC1=S | 7.08µM* | x | -53.7% | u | u | -22.5
O=C(CSc1nc2c(oc3ccccc32)c(=O)[nH]1)Nc1cccc(Cl)c1 | 11.2µM* | u | -61.9% | 10.4% | x | x
O=C1CN(CC(=O)N2CCCCC2)c2ccccc2O1 | u | i | 22.4µM* | 2.6% | -13.1 | -11.3
CCCCCCCn1ccc(=N)cc1 | u | i | 1.7% | u | 0.8 | 6.3
CC(C)c1ccc(C2=NC(c3ccncc3)=Nc3ccc(F)cc3N2)cc1 | 5.1% | i | -3.6% | 5.4% | x | x
COc1ccccc1NC(=O)c1c(C)cc(C)nc1SCC(=O)Nc1cccc(C)c1 | 10µM* | u | -21.2% | -18.6% | x | x
COc1cc(NC(=O)c2cc(=O)[nH]c3ccc(S(=O)(=O)N4CCOCC4)cc23)cc(OC)c1 | -1.1% | i | 10.0% | -0.5% | -5.6 | 1.3
O=C(NNc1c2ccccc2nc2ccccc12)c1ccccc1Cl | -15.7% | u | -28.1% | -31.7% | -25.3 | -14.0
CCCCn1c(=O)c2oc3ccccc3c2n(Cc2ccccc2C)c1=O | -9.6% | x | -2.7% | x | x | x
O=[N+]([O-])c1cc(/C=N/Nc2nc3ccccc3[nH]2)c(O)cc1O | u | i | -11.2% | -19.6% | -96.8* | -98.6*
CCCCCc1cc(=O)oc2c(C(CCN3CCCC3)c3ccc4c(c3)OCO4)c(OC)cc(OC)c12 (stereo not drawn) | u | x | -97.5% | x | x | x
CCc1nc2ccc(C(=O)NCCc3ccccn3)cn2c1N(C)Cc1ccc(N(C)C)cc1 | u | i | 12.6µM* | -1.0% | -10.6 | -23.7
Cc1[nH]c2ccccc2c1N=Nc1ccc(F)cc1 | u | i | -1.4% | -30.7% | -11.9 | -15.0
CCOC(=O)c1ccc(N2C(=O)c3n[nH]c(-c4ccco4)c3C2c2ccc(O)c(OC)c2)cc1 (stereo not drawn) | 10µM* | u | -68.7% | u | x | x
COc1cc(/C=C2\C(C)=C(C#N)c3nc(N)c(C#N)c(C)c32)ccc1OCC(=O)O | -17.6% | i | 1.0% | x | -73.1* | -17.5
O=C(CCS(=O)(=O)c1ccccc1)Nc1nc(-c2ccccn2)cs1 | u | u | -23.9% | -21.9% | -11.2 | -79.8*
Cc1cccc(-c2noc(CN(C(C)C)S(=O)(=O)c3ccc(Br)cc3)n2)c1 | u | x | -27.6% | x | x | x
C[C@H]1COC[C@@H](C/C=C/c2ccccc2)N1c1ccccc1 | 11.0% | i | -2.8% | -2.4% | 13.5 | 6.3
SMILES | TGFb SMAD3 inh | S2 tox | HepG2 viability | ATXN2 expr inh | Six1-Eya2 blk | CtBP-E1A inh
COc1ccc(OC)c(-c2nnc3ccc(-c4ccc(OC)c(O[C@@H]5CCOC5)c4)nn23)c1 | x | x | x | 27.3µM* | x | x
c1ccc(CNCCC(Cc2ccccc2)c2ccco2)cc1 (stereo not drawn) | 20µM* | i | 0.8% | -4.1% | -23.7 | 3.3
CCCc1ccc(OCC(=O)N2CCN(C(=O)COc3ccc(CCC)cc3OC)CC2)c(OC)c1 | x | i | x | -1.7% | x | x
Cn1cnc([N+](=O)[O-])c1S(=O)(=O)Oc1cccc2ccccc12 | u | 15.8µM* | -83.3% | u | -8.8 | -9.9
Cc1cc(/C=C2\Sc3ccccc3N2C)cc(C)[n+]1CC1CCCO1 (stereo not drawn) | 30.7% | x | -17.1% | 1.19µM* | 5.1 | -0.3
CC(C)(C)C(=O)C(Cl)C(=O)Nc1ccccc1 (stereo not drawn) | u | i | 8.91µM* | x | 2.0 | -6.1
COc1cccc(-c2cnc(-c3ccncc3)nc2C2CCN(C(=O)Cc3csc(C)n3)CC2)c1 | x | i | x | x | x | x
Cc1ccc2nc(-c3ccc(SCC(=O)Nc4nnc(C)s4)nc3)[nH]c2c1 | 11.2µM* | x | 12.6µM* | u | -20.4 | -1.8
CN(C)c1ccc(CN2CCC(C(=O)NC(c3ccc(Cl)cc3)c3cnccn3)CC2)cc1 (stereo not drawn) | 4.5% | i | -32.6% | -5.2% | -26.6 | -21.7
CCC=CC[C@H]1C(=O)CC[C@@H]1CC(=O)OC | x | x | x | -1.3% | x | x
O=C(CSc1n[nH]c(=O)[nH]c1=O)Nc1ccc2c(c1)C(=O)c1ccccc1C2=O | -14.6% | i | -19.2% | 15.1% | -72.3* | -85.3*
